Consider 18 compounds from PubChem BioAssay (NCI).

The panel holds about 79,000 compounds, 15% with a hit somewhere; the sample as a whole holds those more often. A number with no mark means an inactive call. The source made the active and inactive calls. Rule as the data show it: active = growth inhibition above about 70%; inactive = the rest.

A short description of assay [1]: NCI Yeast Anticancer Drug Screen. Data for the rad50 strain (AID 155).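 Also: 0% = growth of vehicle-only cultures of the same strain.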 As to conditions: S. cerevisiae rad50 strain growth inhibition; at 50.0 µM; active compounds read high. A digest of the protocol:
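Vehicle-treated cultures provide the reference for the growth inhibition reported for compound-exposed, repair-deficient yeast.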

Assay [2] can be described thus: NCI Yeast Anticancer Drug Screen. Data for the mec2-1 strain (AID 157). As to conditions: S. cerevisiae mec2-1 strain, at 50.0 µM, active compounds read high. The method, boiled down:
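Mutant yeast (mec2-1) grown with compound; growth inhibition relative to vehicle control reported.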

The nature of assay [3]: NCI Yeast Anticancer Drug Screen. Data for the sgs1 mgt1 strain (AID 161).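 Also: 0% = growth of cultures given vehicle only.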 Particulars: S. cerevisiae sgs1 mgt1 strain, at 50.0 µM, active compounds read high. The method, boiled down:
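This yeast growth screen uses a strain with defined DNA-repair lesions; compound-treated growth is compared with vehicle-treated growth.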

A short description of assay [4]: NCI Yeast Anticancer Drug Screen. Data for the cln2 rad14 strain (AID 165).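 Also: 0% = growth equal to vehicle treated cultures.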 Particulars: S. cerevisiae cln2 rad14 strain, at 50.0 µM, active compounds read high. The method, boiled down: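 Readout is yeast growth inhibition versus vehicle-treated controls, using a strain with cln2 and rad14 alterations exposed to compound.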
Assay [5] can be described thus: NCI Yeast Anticancer Drug Screen. Data for the bub3 strain (AID 167). Particulars: S. cerevisiae bub3 mutant strain, at 50.0 µM, active compounds read high. A digest of the protocol: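 Mutant yeast screening strain plus compound; vehicle-treated cultures serve as the 0% inhibition reference.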
The nature of assay [6]: NCI Yeast Anticancer Drug Screen. Data for the mlh1 rad18 strain (AID 175). Particulars: S. cerevisiae mlh1 rad18 strain growth inhibition; at 50.0 µM; active compounds read high. The method, boiled down:
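Genetically defined yeast (DNA repair-deficient) exposed to compounds; growth inhibition determined relative to vehicle.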

`Clc1ccc2c(c1)nnn1nccc21`: the growth inhibition in assay [1] was 16.4%; in assay [2], 17.6%; in assay [3] it was -9.8%; in assay [4], 10.9%; in assay [5], 13.8%; in assay [6], 14.8%.

In the case of `C=C1C(=O)C[C@H]2[C@H]3CC[C@H](C(=O)O)[C@]12CC3(C)C`, the growth inhibition is 90.8% (active) in assay [1]; 93.8% (active) in assay [2]; 93.8% (active) in assay [3]; 87.7% (active) in assay [4]; 92.2% (active) in assay [5]; 92.1% (active) in assay [6].

`CC1(C)C=CC=C(C(=O)O)C=C1`: the growth inhibition was -23.1% in assay [1]; -24% in assay [2]; -34.2% in assay [3]; -21.4% in assay [4]; -13.7% in assay [5]; -14.7% in assay [6].

Turning to `C=CCc1cc(C(Cc2ccccc2)NC(C)C)cc(OCc2ccccc2)c1OCc1ccccc1` (stereo not drawn), the growth inhibition in assay [1] is 10.1%; in assay [2], 11.5%; in assay [3] it was 16.9%; in assay [4], -3.95%; in assay [5], 47.6%; in assay [6] it was 50.9%.

For the compound `Nc1nc(C(F)(F)F)nc(N)c1N`, the growth inhibition was 7.6% in assay [1]; 11% in assay [2]; 15.1% in assay [3]; 3.2% in assay [4]; -5.95% in assay [5]; 14.6% in assay [6].

Regarding `COc1ccc2oc(=N)c(C(=O)NCc3ccccc3)cc2c1`, the growth inhibition in assay [1] was -4%; in assay [2], -0.85%; in assay [3], -19.1%; in assay [4], -6.35%; in assay [5] it was -34.1%; in assay [6], -24.6%.

For the compound `Nc1nc2c(ncn2C2OC(COC(=O)c3ccccc3)C(OC(=O)c3ccccc3)C2OC(=O)c2ccccc2)c(=O)[nH]1` (stereo not drawn), the growth inhibition was -25.9% in assay [1]; -12.8% in assay [2]; -0.6% in assay [3]; 11.5% in assay [4]; 0.9% in assay [5]; -7.65% in assay [6].

`COc1ccc(NC(C)=O)c(C(O)CCNC(C)=O)c1` (stereo not drawn): the growth inhibition is -14.1% in assay [1]; -13.3% in assay [2]; -25.9% in assay [3]; -7.8% in assay [4]; -40.1% in assay [5]; -28.5% in assay [6].

`OC[C@@H]1C2CCC([C@@H]1CO)C2(Cc1ccccc1)Cc1ccccc1`: the growth inhibition in assay [1] was 5.9%; in assay [2] it was 26.9%; in assay [3], 9.45%; in assay [4] it was -73%; in assay [5], 4.95%; in assay [6], -11.2%.

With `NNC(=O)CSc1ncnc2nc[nH]c12`, the growth inhibition in assay [1] was 1.3%; in assay [2] it was 9.8%; in assay [3] it was 0.55%; in assay [4] it was -3%; in assay [5] it was 9.65%; in assay [6], -0.5%.

As to `N#CCc1csc(-c2ccccc2)n1`, the growth inhibition in assay [1] was 26.6%; in assay [2], 16.8%; in assay [3] it was 6.2%; in assay [4], 15.2%; in assay [5], 1.55%; in assay [6], 27%.

Take `CCCCCCC(=O)N1SC(NC(=O)OC)=Nc2ccccc21`: the growth inhibition in assay [1] was 5.55%; in assay [2], 7.3%; in assay [3], 27.6%; in assay [4], 36.5%; in assay [5], 69.7%; in assay [6], 41%.

For the compound `COC(=N)Cc1cc(OC)cc(OC)c1`, the growth inhibition is -2.45% in assay [1]; 6.4% in assay [2]; 7.45% in assay [3]; -12.7% in assay [4]; 21.2% in assay [5]; -6.6% in assay [6].

As to `CN(C=O)c1ccc(C(=O)O)cc1`, the growth inhibition in assay [1] is 4.35%; in assay [2] it was 11.9%; in assay [3], -6.25%; in assay [4] it was 2%; in assay [5], 17.6%; in assay [6] it was 10.6%.

Consider `O=[N+]([O-])c1cccc(Cc2nc3ccccc3nc2-c2ccccc2)c1`, for which the growth inhibition in assay [1] was 34.9%; in assay [2], 18.2%; in assay [3] it was 13.7%; in assay [4] it was 4.1%; in assay [5] it was 48.6%; in assay [6], 37.7%.

As for `Cc1nn2c(=O)n(-c3cccc(-n4nnc5c(-c6ccccc6)c(C)nn5c4=O)c3C)nnc2c1-c1ccccc1`, the growth inhibition in assay [1] is 33.9%; in assay [2], 40.4%; in assay [3], 30.2%; in assay [4], 46.1%; in assay [5], 43.2%; in assay [6] it was 43.9%.

For `CN1CCN(c2ccncc2S(=O)(=O)N2CCN(C)CC2)CC1`, the growth inhibition was -17.2% in assay [1]; -12.7% in assay [2]; 1.2% in assay [3]; -15.4% in assay [4]; -11.4% in assay [5]; -2.5% in assay [6].

For the compound `O=c1cc(Nc2ccc(Cl)cc2)[nH]c(=O)[nH]1`, the growth inhibition in assay [1] is -1.45%; in assay [2] it was -5.45%; in assay [3], -5.55%; in assay [4], -61.9%; in assay [5], 6.2%; in assay [6] it was -7.65%.
